Measurements taken from PubChem BioAssay (NCATS).
A number with no mark means an inactive call. Calls follow the shape of the dose curve; as a rule, active = well fitted inhibition curve with a large enough effect; inconclusive = small, poorly fitted or top-dose-only effect; inactive = flat fitted curve, though single readings scatter.

Tested on: Nanoluciferase (engineered Oplophorus gracilirostris luciferase)
Test: Primary Nanoluciferase (NLuc) qHTS assay for identification of artifact compounds. (AID 1845222);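 also: NLuc secreted into diluted conditioned medium of S16 cells; 0% = DMSO and -100% = no enzyme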
Conditions: NLuc-conditioned medium, Nano-Glo luminescence, 5 min; series mostly up to 54.1 µM; activity, negative = inhibition: at the top concentration
How it was run: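 Using secreted nanoluciferase in S16 culture medium (0.22 um filtered, 1:55 dilution), compounds were preincubated 15 min at RT. Signal was generated with Nano-Glo reagent (1:100) over 5 min.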

Compound | activity, negative = inhibition
O=c1c2ccccc2nc2n1CCc1c-2[nH]c2ccccc12 | 0.359%
CN(C)Cc1c(C(=O)NCCOc2ccc(C(=O)NO)cc2)oc2ccccc12 | 1.02%
COc1cccc2c(NCc3ccccc3)nc(-n3c(N)nc4ccccc43)nc12 | 4.2%
COc1c(OCCCN2CCOCC2)ccc2c3n(c(=NC(=O)c4cnc(N)nc4)nc12)CCN3 | 0.183% [at 11.6 µM]
NC(=O)c1cccc2cn(-c3ccc([C@@H]4CCCNC4)cc3)nc12 | 2.24%
O=C(CCCCCCNC(=O)c1cnc(N(c2ccccc2)c2ccccc2)nc1)NO | -23.9%
Nc1ccccc1NC(=O)c1ccc(CNC(=O)OCc2cccnc2)cc1 | -4.77%
COc1cc2c(cc1-c1c(C)noc1C)ncc1[nH]c(=O)n([C@H](C)c3ccccn3)c12 | -21%
